Results as given in PubChem BioAssay (NCATS).
Several values for one entry are separate records, joined by “and”; a condition that tells them apart may be missing. Equal values may be shown once. Inconclusive results are not listed. Activity calls are given as the source filed them. Unless noted, the call rests on the fitted dose curve; in most records, active means well fitted curve in the direction sought with a large enough effect; inconclusive means small, poorly fitted or top-dose-only effect, or another doubt; inactive means no such curve, though single readings can be large; an effect the other way counts as inactive or inconclusive.

Columns and labels:
[1] = test system: MKL-2; assay: qHTS assay to identify novel small-molecules to repurpose for Merkel cell carcinoma treatment (AID 1296009); settings: MCC and control cell lines, CellTiter-Glo viability, 72 h; series mostly up to 46 µM; further: nearly all actives have a fitted effect of over 60% in size
How it was run: (§1)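 Cells exposed to NPC (8-point) and MIPE (11-point) compound dilutions for 72 hr at 37 degree celsius; viability read by CellTiter-Glo luminescence, normalized to no-cell and DMSO in-plate controls.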

[2] = test system: NIH3T3; assay: as above; settings: MCC and control cell lines, CellTiter-Glo viability, 72 h; at 44.8 µM (top of the series) unless noted
How it was run: as §1

[3] = test system: UISO; assay: as above; settings: MCC and control cell lines, CellTiter-Glo viability, 72 h; series mostly up to 46 µM
How it was run: as §1

[4] = test system: WaGa; assay: as above; settings: MCC and control cell lines, CellTiter-Glo viability, 72 h; series mostly up to 46 µM
How it was run: as §1

[5] = test system: C33A; assay: Primary qHTS to identify gynecologic anti-cancer compounds using libraries of approved drugs and bioactive compounds (AID 1345084); settings: Gynecologic cancer cell panel viability, ATPlite luminescence, 48 h; series mostly up to 57.5 µM; further: on the % scale 0 is the no-effect control and ±100 the full control effect; nearly all actives have a fitted effect of over 55% in size
How it was run: (§2)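 Measured: luminescence after ATPlite addition (15 min, RT). Exposure: 48 h, 37 C, 5% CO2.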

[6] = test system: CAOV3; assay: as above; settings: Gynecologic cancer cell panel viability, ATPlite luminescence, 48 h; series mostly up to 57.5 µM
How it was run: as §2

[7] = test system: CASKI; assay: as above; settings: Gynecologic cancer cell panel viability, ATPlite luminescence, 48 h; series mostly up to 57.5 µM
How it was run: as §2

[8] = test system: Es-2; assay: as above; settings: Gynecologic cancer cell panel viability, ATPlite luminescence, 48 h; series mostly up to 57.5 µM
How it was run: as §2

[9] = test system: HeLa; assay: as above; settings: Gynecologic cancer cell panel viability, ATPlite luminescence, 48 h; series mostly up to 57.5 µM
How it was run: as §2

[10] = test system: Hek293T; assay: as above; settings: Gynecologic cancer cell panel viability, ATPlite luminescence, 48 h, control line for the selectivity index; series mostly up to 57.5 µM
How it was run: as §2

[11] = test system: JEG-3; assay: as above; settings: Gynecologic cancer cell panel viability, ATPlite luminescence, 48 h; series mostly up to 57.5 µM
How it was run: as §2

[12] = test system: OV90; assay: as above; settings: Gynecologic cancer cell panel viability, ATPlite luminescence, 48 h; series mostly up to 57.5 µM
How it was run: as §2

[13] = test system: PA-1; assay: as above; settings: Gynecologic cancer cell panel viability, ATPlite luminescence, 48 h; series mostly up to 57.5 µM
How it was run: as §2

[14] = test system: SKOV3; assay: as above; settings: Gynecologic cancer cell panel viability, ATPlite luminescence, 48 h; series mostly up to 57.5 µM
How it was run: as §2

[15] = test system: Tov-21-G; assay: as above; settings: Gynecologic cancer cell panel viability, ATPlite luminescence, 48 h; series mostly up to 57.5 µM
How it was run: as §2

[16] = test system: Tov112D; assay: as above; settings: Gynecologic cancer cell panel viability, ATPlite luminescence, 48 h; series mostly up to 57.5 µM
How it was run: as §2

[17] = Drug repurposing screens with cells derived from glioblastoma tumor samples (AID 1345199); settings: GBM patient neurospheres viability, ATP luminescence, 48 h; further: nearly all actives have a fitted effect of over 40% in size; further: potency means the concentration at half of the fitted maximal effect; on activity, negative = cell killing: on the % scale 0 is the no-effect control and ±100 the full control effect
How it was run: (§3)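 Four patient lines of CD133+ GBM neurospheres were screened at several concentrations; hits were retested in those lines plus three slower-growing GBM lines, using 48-hour treatment and ATP-based viability.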

[18] = test system: astro; assay: as above; settings: viability, ATP luminescence, 48 h; series mostly up to 45.9 µM
How it was run: as §3

[19] = molecular target: Nuclear receptor subfamily 1 group I member 2 (Rattus norvegicus) (UniProt Q9R1A7); assay: qHTS assay for small molecule activators of the rat pregnane X receptor (rPXR) signaling pathway (AID 651751; call rule not given here; further: 0% is about no effect); settings: rPXR reporter cells, luciferase (One-Glo), 24 h
Chain of Nuclear receptor subfamily 1 group I member 2 (Rattus norvegicus) (Q9R1A7 whole entry, looked up): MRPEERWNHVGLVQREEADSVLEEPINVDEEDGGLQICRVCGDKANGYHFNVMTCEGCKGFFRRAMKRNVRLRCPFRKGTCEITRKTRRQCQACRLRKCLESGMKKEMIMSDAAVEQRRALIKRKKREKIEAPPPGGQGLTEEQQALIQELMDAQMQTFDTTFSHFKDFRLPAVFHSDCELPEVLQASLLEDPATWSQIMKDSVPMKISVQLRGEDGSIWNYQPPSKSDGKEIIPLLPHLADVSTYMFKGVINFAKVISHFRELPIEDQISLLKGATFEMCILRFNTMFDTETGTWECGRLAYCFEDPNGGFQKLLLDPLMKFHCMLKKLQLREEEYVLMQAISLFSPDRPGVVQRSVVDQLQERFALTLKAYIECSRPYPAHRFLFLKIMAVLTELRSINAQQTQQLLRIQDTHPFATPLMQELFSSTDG

[20] = qHTS assay for small molecule activators of the human pregnane X receptor (PXR) signaling pathway (AID 720659; call rule not given here; further: 0% is about no effect)
[21] = at 45.9 µM (top of the series), tumour line B
[22] = at 45.9 µM (top of the series), tumour line D

CC1(C)C(C=C(Cl)Cl)C1C(=O)OC(C#N)c1cccc(Oc2ccccc2)c1 (stereo not given)
inactive: Potency [1] | outcome [2] | Potency [3] | Potency [4] | Potency [5] | outcome [6] | outcome [7] | Potency [8] | Potency [9] | outcome [10] | outcome [11] | Potency [12] | Potency [13] | outcome [14] | Potency [15] | Potency [16] | activity, negative = cell killing [17, 21] -16.8% | activity, negative = cell killing ([17]; at 46.1 µM (top of the series), tumour line C) -35.5% | Potency [18]
active: Potency ([17]; tumour line A) 25.1 µM

CCc1cc2c(s1)-n1c(C)nnc1CN=C2c1ccccc1Cl
inactive: Potency [1] | outcome [2] | Potency [3] | Potency [4] | Potency [5] | outcome [6] | outcome [7] | Potency [8] | Potency [9] | outcome [10] | outcome [11] | Potency [12] | Potency [13] | outcome [14] | Potency [15] | Potency [16] | activity, negative = cell killing [17, 21] -22.1% | activity, negative = cell killing [17, 22] -8.05% | Potency [18]

ClCCN1CCCC1
inactive: Potency [1] | outcome [2] | Potency [3] | Potency [4] | Potency [5] | outcome [7] | Potency [8] | Potency [9] | outcome [10] | outcome [11] | Potency [12] | Potency [13] | outcome [14] | Potency [15] | Potency [16]

C[N+]1(CCF)[C@@H]2CC[C@H]1CC(OC(=O)C(O)(c1ccccc1)c1ccccc1)C2 (stereo not given in full)
inactive: Potency [1] | outcome [2] | Potency [3] | Potency [4] | Potency [5] | outcome [6] | outcome [7] | Potency [8] | Potency [9] | outcome [10] | outcome [11] | Potency [12] | Potency [13] | outcome [14] | Potency [15] | Potency [16] | activity, negative = cell killing [17, 21] -12.6% | activity, negative = cell killing [17, 22] -18.1%
active: Potency ([17]; tumour line A) 11.2 µM

O=C(CCCN1CCC2(CC1)C(=O)NCN2c1ccccc1)c1ccc(F)cc1
inactive: Potency [1] | outcome [2] | Potency [3] | Potency [4] | Potency [5] | outcome [6] | outcome [7] | Potency [8] | Potency [9] | outcome [10] | outcome [11] | Potency [13] | outcome [14] | Potency [15] | Potency [16]
active: Potency ([17]; tumour line A) 2.24 µM | Potency ([17]; tumour line D) 12.6 µM

O=P1(N(CCCl)CCCl)NCCCO1 (stereo not given)
inactive: Potency [1] | Potency [3] | Potency [4] | Potency [5] | outcome [6] | outcome [7] | Potency [8] | Potency [9] | outcome [10] | outcome [11] | Potency [12] | Potency [13] | Potency [15] | Potency [16] | activity, negative = cell killing [17, 21] -0.921% | activity, negative = cell killing [17, 22] 1.42% | Potency [18] | max response [19] 6.19% and -0.989% | outcome [20]

[N-]=[N+]=CC(=O)OC[C@H](N)C(=O)O
inactive: Potency [1] | Potency [3] | Potency [4] | Potency [5] | outcome [6] | outcome [7] | Potency [8] | Potency [9] | outcome [10] | outcome [11] | Potency [12] | Potency [13] | outcome [14] | Potency [15] | Potency [16] | activity, negative = cell killing [17, 21] -23.8% | activity, negative = cell killing [17, 22] -9.43% | activity, negative = cell killing ([17]; at 46 µM (top of the series), tumour line A) -24.5% | Potency [18] | max response [19] -5.51% | outcome [20]
